Results as given in PubChem BioAssay (NCATS).
Inconclusive results are not listed. A call without a number means that no potency is given here. Calls of active or inactive are those of the source. Calls follow the shape of the dose curve; as a rule, active = well fitted inhibition curve with a large enough effect; inconclusive = small, poorly fitted or top-dose-only effect; inactive = flat fitted curve, though single readings scatter.

The compounds below were run on Zika virus NS2B-NS3 protease (assay: Primary screen GU AMC qHTS for Zika virus inhibitors (AID 1347154; also: nearly all actives have a fitted effect of over 70% in size)). Conditions: Zika NS2B-NS3 unlinked protease, AMC fluorogenic substrate; series mostly up to 54.1 µM.
Description: Avindra Nath, Ph.D., National Institute of Neurological Disorders and Stroke (NINDS), Bethesda, MD
Radhakrishnan Padmanabhan, Ph.D., Georgetown University (GU), Washington D.C.
Zika Virus causes congenital defects, including microcephaly and is associated with Guillain-Barre syndrome, eningoencephalitis and myelitis in infected adult. […] Using a target-based approach, we hope to establish a screening paradigm to uncover novel, cell-active NS2B-NS3 protease (Zika Virus) specific inhibitors from NCATS' collection of small molecules using qHTS.
Early Translation Branch (ETB)
National Center for Advancing Translational Sciences (NCATS), Rockville, MD
National Institute of Health (NIH), Bethesda, Maryland
Padmanabhan lab provided the NS2B hydrophilic domain and NS3 protease domain in a noncovalent complex used for the unlinked assay. Control compound aprotinin is obtained from Thermo Scientific (#78432; Waltham, Massachusetts). NS2B-NS3 AMC substrate (Bz-Nle-Lys-Arg-Arg-AMC; Nle-KRR-AMC) purchased from Bachem (#I-1995; Torrance, CA). Ac-VKTGKR-AMC purchased from Genscript or Bachem, Ac-FAAGKR-AMC purchased from Genscript, Ac-GLVKRR-AMC purchased from Genscript, Ac-LKKR-AMC purchased from Genscript.
GU AMC unlinked NS2B-NS3 protease qHTS protocol
Briefly, 3 microL of Zika virus unlinked NS2B-NS3 protease (25 nM for linked final concentration), in assay buffer (10 mM Tris-HCl pH 8.0 with 0.01% Tween 20) was dispensed into a 1,536-well solid-bottom black plate (Greiner Bio One, Monroe, NC). […] Plates were then read immediately on a ViewLux High-throughput CCD imager (PerkinElmer, Waltham, MA) equipped with standard UV fluorescence optics (340(30) nm excitation, 450(20) nm emission) then incubated (room temperature, protected from light) for 15 minutes (~20% conversion). The change in fluorescence intensity over the 15-minute reaction period was normalized against no-inhibitor and no-enzyme controls and the resulting percent inhibition data were fitted to a 4-parameter Hill equation. Aprotinin was used as the intraplate control.
Potency is read from the fitted curve at half-maximal effect.

How did the Potency turn out when Cc1nn(Cc2ccccc2Cl)c(C)c1CN(C)CC(O)COc1ccc(Cl)cc1 (stereo not given) was run?
The Potency was “inactive”.

OC[C@H]1O[C@@H](Oc2ccc(O)cc2)[C@H](O)[C@@H](O)[C@H]1O was tested. Which Potency did it give?
Its Potency is “inactive”.

Which Potency does the source give for CC(C)(OCc1nn(Cc2ccccc2)c2ccccc12)C(=O)O here?
The Potency was “inactive”.

Which Potency does the source give for NS(=O)(=O)c1ccc(Nc2nc(OCC3CCCCC3)c3[nH]cnc3n2)cc1 here?
Its Potency is “inactive”.

CCC(=C(c1ccc(O)cc1)c1ccc(OCCNC)cc1)c1ccccc1 was tested. Which Potency did it give?
Its Potency is “inactive”.

For CC(C)CNc1ccnc(NCc2csc(-c3ccccc3)n2)n1, which Potency is on record?
Its Potency is “inactive”.

For CCC(c1ccc(O)cc1)C(CC)c1ccc(O)cc1 (stereo not given), which Potency is on record?
Its Potency is “inactive”.

For CC(C)C[C@H](NC(=O)c1cc2ccccc2s1)C(=O)N1CCN(C(=O)[C@H](CO)NS(=O)(=O)c2ccc(Cl)cc2Cl)CC1, which Potency is on record?
Its Potency is “inactive”.

How did the Potency turn out when Cc1cc(C(C)Nc2ccccc2)c2nc(N3CCOCC3)cc(=O)n2c1 (stereo not given) was run?
The Potency was “inactive”.

How did the Potency turn out when CCOC(=O)[C@H]1O[C@H]1C(=O)N[C@@H](CC(C)C)C(=O)NCCC(C)C was run?
Its Potency is “inactive”.

With C[C@]12CCC3=C4CCC(=O)C=C4CC[C@@H]3[C@H]1CC[C@@]2(O)CC#N as the compound, how does the Potency read?
Its Potency is “inactive”.

With CN[C@@H]1[C@@H](O)[C@@H](O[C@@H]2[C@@H](O)[C@H](O[C@H]3O[C@H](CN)[C@@H](O)[C@H](O)[C@@H]3O)[C@@H](N)C[C@@H]2NC(=O)[C@@H](O)CN)OC[C@]1(C)O as the compound, how does the Potency read?
Its Potency is “inactive”.

Which Potency does the source give for Cn1c(=O)c(-c2c(Cl)cccc2Cl)cc2cnc(Nc3cccc(C(=O)O)c3)nc21 here?
The Potency was “inactive”.

Which Potency does the source give for CN(C)CCCNC(=O)c1ccc(-c2cc(O)c3ncccc3c2)cc1 here?
The Potency was “inactive”.

How did the Potency turn out when CC(O)=C(C#N)C(=O)Nc1ccc(C(F)(F)F)cc1 was run?
The Potency was “inactive”.

With CC1CNc2c(cccc2S(=O)(=O)N[C@@H](CCCN=C(N)N)C(=O)N2CC[C@@H](C)C[C@@H]2C(=O)O)C1 (stereo not given in full) as the compound, how does the Potency read?
Its Potency is “inactive”.

How did the Potency turn out when NS(=O)(=O)c1cc(Cl)c(Cl)c(S(N)(=O)=O)c1 was run?
The Potency was “inactive”.

Which Potency does the source give for CO[C@H]1/C=C\O[C@@]2(C)Oc3c(C)c(O)c4c(O)c(c5c(nc6cc(C)ccn65)c4c3C2=O)NC(=O)C(C)=CC=C[C@H](C)[C@H](O)[C@@H](C)[C@@H](O)[C@@H](C)[C@H](OC(C)=O)[C@H]1C here?
The Potency was “inactive”.

How did the Potency turn out when COc1ccc(-c2ccc3ncc4c(c3c2)n(-c2ccc(N3CCNCC3)c(C(F)(F)F)c2)c(=O)n4C)cn1 was run?
The Potency was 21.5 µM (active).

Cc1c(C(=O)Nc2ccc(N3C[C@@H](C)O[C@@H](C)C3)nc2)cccc1-c1ccc(OC(F)(F)F)cc1 was tested. Which Potency did it give?
The Potency was “inactive”.

Which Potency does the source give for Cc1nc(C(=O)NCC(=O)O)c(O)c2ccc(Oc3ccccc3)cc12 here?
The Potency was 21.5 µM (active).

For OC1CCC(Nc2ncc3nc(Nc4c(F)cc(F)cc4F)n([C@@H]4CCOC4)c3n2)CC1 (stereo not given in full), which Potency is on record?
The Potency was 24.1 µM (active).

CNC1CCC(N(Cc2cccc(-c3ccncc3)c2)C(=O)c2sc3ccccc3c2Cl)CC1 (stereo not given) was tested. Which Potency did it give?
Its Potency is “inactive”.

CN1CCN(c2ncc(-c3cc(Cl)cc(Cl)c3Cl)c(N)n2)CC1 was tested. Which Potency did it give?
The Potency was “inactive”.

How did the Potency turn out when CON(C)C(=O)N1N=C(c2cc(F)ccc2F)S[C@]1(CCCN)c1ccccc1 was run?
The Potency was “inactive”.

For C[C@@H]1C[C@H]2[C@@H]3CCC4=CC(=O)C=C[C@]4(C)[C@@]3(F)[C@@H](O)C[C@]2(C)[C@@]1(O)C(=O)CO, which Potency is on record?
Its Potency is “inactive”.

C[C@H]1O[C@@H](n2cc(F)c(=O)[nH]c2=O)[C@H](O)[C@H]1O was tested. Which Potency did it give?
The Potency was “inactive”.

For Cc1cc2nc3c(=O)[nH]c(=O)nc-3n(CC(O)C(O)C(O)CO)c2cc1C (stereo not given), which Potency is on record?
The Potency was “inactive”.

How did the Potency turn out when COc1nccc(-c2c(-c3ccc(F)cc3)ncn2C2CCNCC2)n1 was run?
The Potency was “inactive”.

How did the Potency turn out when CNc1nc(Nc2ccc(C(=O)N3CCOCC3)cc2OC)ncc1Cl was run?
The Potency was “inactive”.

With Cc1ccc(S(=O)(=O)Nc2nc3ccccc3nc2Nc2ccc3nsnc3c2)cc1 as the compound, how does the Potency read?
Its Potency is “inactive”.

For CC(=O)OCC(=O)[C@@]12OC(C)(C)O[C@H]1C[C@H]1[C@@H]3C[C@H](F)C4=CC(=O)C=C[C@]4(C)[C@@]3(F)[C@@H](O)C[C@@]12C, which Potency is on record?
Its Potency is “inactive”.

CCc1cc(-c2n[nH]c(C)c2-c2ccc3c(c2)OCCO3)c(O)cc1O was tested. Which Potency did it give?
Its Potency is “inactive”.

How did the Potency turn out when CCNC(=O)Nc1ccc(Oc2ncnc(N)c2C=NOC)cc1Cl was run?
The Potency was “inactive”.

How did the Potency turn out when Cc1cccc(Nc2nc(N[C@@H]3CCCC[C@H]3N)ncc2C(N)=O)c1 was run?
The Potency was “inactive”.

How did the Potency turn out when C[C@@H]1CC=CC=CC=CC=C[C@@H](O[C@@H]2O[C@H](C)[C@@H](O)[C@H](N)[C@H]2O)C[C@@H]2O[C@](O)(C[C@@H](O)C[C@@H]3O[C@@H]3C=CC(=O)O1)C[C@H](O)[C@@H]2C(=O)O was run?
Its Potency is “inactive”.

Which Potency does the source give for CN1[C@H]2CC[C@H]1CC(OC(=O)c1c[nH]c3ccccc13)C2 (stereo not given in full) here?
Its Potency is “inactive”.

O=c1[nH]c(=O)n([C@H]2C[C@@H](O)[C@@H](CO)O2)cc1C(F)(F)F was tested. Which Potency did it give?
The Potency was “inactive”.

Which Potency does the source give for C#C[C@]1(O)CC[C@H]2[C@H]3CCc4cc(OC)ccc4[C@H]3CC[C@@]21C here?
Its Potency is “inactive”.

With COC(=O)[C@H](c1ccccc1Cl)N1CCc2sccc2C1 as the compound, how does the Potency read?
The Potency was “inactive”.
